The results in this text go back to PubChem BioAssay (NCATS).

Assay [1] addresses Bile acid receptor (Homo sapiens) (UniProt Q96RI1). The assay can be described thus: qHTS assay for small molecule agonists of farnesoid X receptor signaling (AID 588527).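 Note: series mostly up to about 77 µM; 0% = vehicle basal and 100% = reference agonist.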 The following applies: HEK293T FXR-UAS-bla, beta-lactamase ratio, 16 h; activation: stronger effect = higher value. An outline of the steps: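 Agonist-mode beta-lactamase reporter in GeneBLAzer FXR-UAS-bla HEK293T cells, titration up to 92 uM, 16 h exposure at 37 C, CCF4 fluorescence. Response scaled to DMSO (0%) and 100 uM chenodeoxycholic acid (100%), then Hill-fitted for EC50 and efficacy.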
In general terms: In qHTS, concentration-response curves come from the screen itself.

Assay [2] has as its target Peroxisome proliferator-activated receptor delta (Homo sapiens) (UniProt Q03181). Briefly: qHTS assay for small molecule agonists of peroxisome proliferator-activated receptor delta signaling (AID 588534).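 Note: 0% = DMSO basal wells and 100% = positive control agonist at 10 µM.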 The procedure, abridged:
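Agonist-mode beta-lactamase reporter readout (CCF4 dye, 2 h at RT) after 18 h at 37 °C exposure to a titration; Hill-equation fitting gave EC50 and maximal response.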

Assay [3] concerns the target Voltage-gated inwardly rectifying potassium channel KCNH2 (Homo sapiens) (UniProt Q12809). The assay can be described thus: qHTS Assay for Small Molecule Inhibitors of the Human hERG Channel Activity (AID 588834; active = well fitted curve in the direction sought with a large enough effect; an effect the other way counts as inactive or inconclusive;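 note: top concentration of the series differs between compounds; % is set by controls: 0 for no effect and ±100 for the full control effect; lower thallium flux fluorescence means stronger hERG block; nearly all actives have a fitted effect of over 50% in size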). The procedure, abridged:
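Homogeneous FluxOR thallium flux assay using hERG-expressing U2OS cells (BacMam). Compound treatment about 10 minutes preceded stimulation; reduced fluorescence taken as channel block.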

The nature of assay [4]: S16 Schwann cell PMP22 intronic element firefly luciferase assay (AID 624032; active = well fitted curve in the direction sought with a large enough effect; an effect the other way counts as inactive or inconclusive;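 note: series mostly up to about 58 µM; plate controls were DMSO for no effect and PTC124 positive control mean for full effect; nearly all actives have a fitted effect of over 30% in size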). An outline of the steps: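 Luciferase reporter of PMP22 intronic-element expression in stably transfected S16 rat Schwann cells, read by ONE-Glo luminescence after 24 h compound exposure at 37 C. Activity scaled between DMSO (0%) and positive-control PTC124; concentration-effect curves quality-classified.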

Assay [5] has as its target Nuclear receptor ROR-gamma (Homo sapiens) (UniProt P51449). The assay can be described thus: qHTS assay for small molecule antagonists of the retinoid-related orphan receptor gamma (ROR-gamma) signaling pathway (AID 651802; active = well fitted curve in the direction sought with a large enough effect; an effect the other way counts as inactive or inconclusive; note: nearly all actives have a fitted effect of over 60% in size; note: potency is the fitted concentration of half-maximal effect). The procedure, abridged:
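Luminescence (One-Glo, 30 min RT) measured 16 h after compound addition and doxycycline induction at 37C. Reporter: RORE-luciferase under TET-inducible ROR-gamma in CHO cells.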

The target in assay [6] is Glucocorticoid receptor (Homo sapiens) (UniProt P04150). The assay can be described thus: qHTS assay for small molecule agonists of glucocorticoid receptor signaling (AID 588532; active = well fitted curve in the direction sought with a large enough effect in the signal ratio, with a control signal flat; the % refers to the signal ratio;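 note: 100% = dexamethasone at 0.1 µM and 0% = DMSO only wells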). The following applies: HeLa MMTV-bla, beta-lactamase ratio, agonist, 18 h; activation: stronger effect = higher value, percent of dexamethasone control, DMSO zero. The procedure, abridged:
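Quantitative HTS using CellSensor MMTV-bla HeLa cells in charcoal/dextran-treated serum; compounds tested up to 92 uM. After 18 h at 37 C, CCF4 dye reported reporter induction.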

Assay [7] has the same target. Briefly: qHTS assay for small molecule antagonists of glucocorticoid receptor signaling (AID 588533; active = well fitted inhibition curve with a large enough effect in the signal ratio, with a control signal flat, not every such curve was filed as active; the % refers to the signal ratio;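 note: cells stimulated with 2 nM dexamethasone as agonist; % is set by controls: 0 for no effect and ±100 for the full control effect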). An outline of the steps:
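Antagonist-mode qHTS: compound titrations added to GRE-bla HeLa cells, then dexamethasone 2 nM final; 18 h, 37 C. CCF4 FRET fluorescence normalized to dexamethasone and DMSO; IC50 from Hill fit.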

The nature of assay [8]: qHTS assay for small molecule antagonists of peroxisome proliferator-activated receptor delta signaling (AID 588535; active = well fitted inhibition curve with a large enough effect in the signal ratio, with a control signal flat, not every such curve was filed as active; the % refers to the signal ratio;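 for max response: cells co-treated with a PPAR-delta agonist as stimulator during compound exposure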). Particulars: HEK293T PPARd-UAS-bla, beta-lactamase FRET ratio, 18 h; 460 nm channel. The procedure, abridged:
(§1)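 Titrations were run on PPAR-delta-UAS-bla HEK293T cells in charcoal/dextran-stripped serum, incubated 18 h at 37 C. CCF4 fluorescence (460/530 nm) after 2 h RT; Hill equation yields IC50 and maximal response.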

The target of assay [9] is Peroxisome proliferator-activated receptor delta (Homo sapiens) (UniProt Q03181). The assay is described as above. The procedure, abridged: as §1
Assay [10] concerns the target Vitamin D3 receptor (Homo sapiens) (UniProt P11473). The assay can be described thus: qHTS assay for small molecule antagonists of vitamin D receptor signaling (AID 588541).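 Note: receptor activated by calcitriol during compound treatment; series mostly up to about 77 µM; % is set by controls: 0 for no effect and ±100 for the full control effect.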 The procedure, abridged: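 Antagonist-mode beta-lactamase reporter assay: HEK293T VDR-UAS-bla cells were exposed to titrated compound alongside 1-alpha,25-dihydroxyvitamin D3 at 3 nM final for 16 h. Values were normalized to the 50 nM agonist control and DMSO basal, with IC50 and efficacy from Hill equation fits.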

Assay [11] has the same target. The assay can be described thus: qHTS assay for small molecule agonists of vitamin D receptor signaling (AID 588543).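 Note: 0% = DMSO basal and 100% = reference agonist control.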 An outline of the steps: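 Measured: β-lactamase reporter activity (CCF4, 405 nm excitation, 460/530 nm emission) in HEK293T VDR-UAS-bla cells after 16 h compound exposure at 37 °C. Normalization against 50 nM 1α,25-dihydroxyvitamin D3 and DMSO; Hill-fit EC50.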

A short description of assay [12]: qHTS assay for small molecule agonists of retinoid X receptor alpha signaling (AID 588544).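 For activation: 0% = DMSO basal wells and 100% = reference agonist.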 The following applies: HEK293T RXRa-UAS-bla, beta-lactamase reporter, 18 h; 530 nm emission.
The target in assay [13] is Retinoic acid receptor RXR-alpha (Homo sapiens) (UniProt P19793). The assay is described as above.
Assay [14] addresses Thyroid hormone receptor beta (Homo sapiens) (UniProt P10828). Briefly: qHTS assay for small molecule agonists of thyroid hormone receptor beta signaling (AID 588545).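 Note: 0% = DMSO only and 100% = 10 nM T3.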 The procedure, abridged:
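Stimulation of a TR-driven beta-lactamase reporter was quantified in GripTite HEK 293 cells. Compound series ran for 18 hrs; curves were normalized to T3 and DMSO controls and fitted to yield EC50.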

The nature of assay [15]: qHTS assay for small molecule agonists of the antioxidant response element (ARE) signaling pathway (AID 651741; active = well fitted activation curve with a large enough effect in the signal ratio; the % refers to the signal ratio; note: % of control where 0% means no effect). An outline of the steps:
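Beta-lactamase reporter under ARE control in HepG2 cells, 2,000 per well, was induced by 16 h compound treatment at 37 C. Read-out was fluorescence from LiveBLAzer B/G FRET substrate after 2 h at room temperature.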

The nature of assay [16]: qHTS assay for small molecule activators of the p53 signaling pathway (AID 651743; active = well fitted activation curve with a large enough effect in the signal ratio, not every such curve was filed as active; the % refers to the signal ratio; note: series mostly up to about 92 µM; % of control where 0% means no effect). The following applies: HCT-116 p53RE-bla, beta-lactamase FRET ratio, 16 h; activation: stronger effect = higher value. The procedure, abridged:
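After 16 hours compound treatment at 37 C, HCT-116 cells stably expressing p53RE-driven beta-lactamase were loaded with LiveBLAzer B/G FRET substrate for 2 hours at room temperature. Fluorescence intensity served as the p53 activation read-out.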

Assay [17] can be described thus: qHTS assay for small molecule activators of the nuclear factor-kappa B (NF-kB) signaling pathway (AID 651749; active = well fitted activation curve with a large enough effect in the signal ratio; the % refers to the signal ratio; note: series mostly up to about 77 µM; % of control where 0% means no effect). The following applies: NF-kB-bla ME-180 cells, beta-lactamase FRET ratio, 16 h; activation: stronger effect = higher value. The procedure, abridged:
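Activation measured after 16 hr compound treatment at 37C, 5% CO2, of 2,000 ME-180 cells/well stably expressing an NF-kB response element–driven beta-lactamase reporter, via FRET-disruption fluorescence.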

Assay [18] can be described thus: qHTS assay for environmental chemicals that activate the Aryl hydrocarbon Receptor (AhR) signaling pathway (AID 651777; active = well fitted curve in the direction sought with a large enough effect; an effect the other way counts as inactive or inconclusive; note: % of control where 0% means no effect; nearly all actives have a fitted effect of over 15% in size). The following applies: 1A2-DRE human hepatoma cells, luciferase, 24 h; activation: stronger effect = higher value. The procedure, abridged: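 Quantitative HTS in stably transfected human liver-derived cells whose luciferase gene sits downstream of the CYP1A2 promoter and dioxin response element. After 24 hr exposure at 37 C, One-Glo luminescence was measured.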

Assay [19] deals with Peroxisome proliferator-activated receptor alpha (Homo sapiens) (UniProt Q07869). Briefly: qHTS assay for small molecule agonists of the peroxisome proliferator-activated receptor alpha (PPARalpha) signaling pathway (AID 651778; active = well fitted curve in the direction sought with a large enough effect; an effect the other way counts as inactive or inconclusive; note: % of control where 0% means no effect). Particulars: PathHunter PPARalpha complementation, chemiluminescence, 6 h; max response: stronger effect = higher value. An outline of the steps: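 Chemiluminescence from complemented enzyme reported PPARalpha activation in cells after 6 hr of compound treatment at 37 C. The detection reagent was incubated for 60 min at room temperature, and compounds were scored as agonists.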

A short description of assay [20]: qHTS assay for small molecule agonists of the antioxidant response element (ARE) signaling pathway measured by Nrf2-dependant transcriptional activity (AID 720636; active = well fitted curve in the direction sought with a large enough effect in the repeat runs; an effect the other way counts as inactive or inconclusive; note: % of control where 0% means no effect). An outline of the steps: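 Quantitative HTS format in HepG2 cells stably expressing an ARE-luciferase reporter; 16 hr compound treatment at 37 C, luciferase signal detected with ONE-Glo.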
The nature of assay [21]: qHTS assay for small molecule agonists of the antioxidant response element (ARE) signaling pathway measured by Nrf2-dependant transcriptional activity - cell viability counter screen (AID 720653; active = well fitted curve in the direction sought with a large enough effect in the repeat runs; an effect the other way counts as inactive or inconclusive; note: % is set by controls: 0 for no effect and ±100 for the full control effect). Particulars: ARE-bla HepG2 viability, CellTiter-Glo ATP luminescence, 16 h; max response: stronger effect = lower value. The procedure, abridged:
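Cytotoxicity counter screen: intracellular ATP quantified by CellTiter-Glo luminescence in the same ARE-bla HepG2 plates, after 16 h compound exposure and a 2 h beta-lactamase substrate step.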

The nature of assay [22]: qHTS assay for cell viability of HEK293 cells (AID 743288; active = well fitted curve in the direction sought with a large enough effect; an effect the other way counts as inactive or inconclusive; note: % is set by controls: 0 for no effect and ±100 for the full control effect; nearly all actives have a fitted effect of over 50% in size). The following applies: ATP luminescence (CellTiter-Glo), 18 h; max response: stronger effect = lower value. The procedure, abridged: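 HEK293, 18 h, 37 C, ATP luminescence. Cells at 2,000/well were allowed at least 5 h to settle before dosing; CellTiter-Glo developed 30 min at RT.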
The nature of assay [23]: qHTS assay for cell viability of the p53RE-bla HCT-116 cell line (AID 743292; active = well fitted curve in the direction sought with a large enough effect; an effect the other way counts as inactive or inconclusive; note: % is set by controls: 0 for no effect and ±100 for the full control effect; nearly all actives have a fitted effect of over 55% in size). The procedure, abridged: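 Viability of compound-treated p53RE-bla HCT-116 cells is taken from ATP-dependent luciferase luminescence. Treatment lasts 16 h at 37 C after a 5 h settling period; detection follows 30 min at room temperature.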
In assay [24] the target is Nuclear receptor subfamily 1 group I member 2 (Rattus norvegicus) (UniProt Q9R1A7). Briefly: qHTS assay for small molecule activators of the rat pregnane X receptor (rPXR) signaling pathway (AID 651751; call rule not given here; note: 0% is about no effect). The following applies: rPXR reporter cells, luciferase (One-Glo), 24 h.
Assay [25] can be described thus: qHTS assay for small molecule activators of the human pregnane X receptor (PXR) signaling pathway (AID 720659; call rule not given here; note: 0% is about no effect).
Assay [26] addresses Luciferin 4-monooxygenase (Photinus pyralis) (UniProt P08659). The assay can be described thus: Biochemical firefly luciferase enzyme assay for NPC (AID 624030; active = well fitted curve in the direction sought with a large enough effect; an effect the other way counts as inactive or inconclusive;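 note: purified P. pyralis luciferase at 10 nM with luciferin and ATP substrate; series mostly up to about 59 µM; 0% = DMSO and -100% = full luciferase inhibition by PTC124 control; nearly all actives have a fitted effect of over 70% in size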). An outline of the steps:
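Direct inhibition of firefly luciferase enzyme (10 nM final, 50 mM Tris Acetate) assessed by luminescence within 5 minutes. Percent activity scaled between DMSO and PTC124 positive control, with concentration-effect curves classified by fit quality and response.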

Values joined by “and” are separate entries in the source; they are usually repeats but may differ in a detail not shown here. Identical values can stand only once. Inconclusive results are not listed. Active and inactive are the calls of the source. Unless noted, calls come from the whole dose curve.

Sequence of Peroxisome proliferator-activated receptor delta (Homo sapiens) (Q03181 whole entry, looked up): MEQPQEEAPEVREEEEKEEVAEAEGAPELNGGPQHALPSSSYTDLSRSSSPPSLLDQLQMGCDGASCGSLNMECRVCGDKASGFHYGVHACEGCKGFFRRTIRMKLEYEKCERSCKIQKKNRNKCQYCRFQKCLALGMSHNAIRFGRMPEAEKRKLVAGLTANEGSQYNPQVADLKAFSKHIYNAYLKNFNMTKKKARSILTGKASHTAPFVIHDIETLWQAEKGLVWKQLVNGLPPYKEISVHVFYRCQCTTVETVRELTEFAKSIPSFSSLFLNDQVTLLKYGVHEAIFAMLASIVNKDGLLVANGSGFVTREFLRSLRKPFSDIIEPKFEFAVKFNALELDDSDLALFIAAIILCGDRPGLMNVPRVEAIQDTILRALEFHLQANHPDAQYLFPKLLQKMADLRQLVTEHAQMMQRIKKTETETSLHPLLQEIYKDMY
Sequence of Nuclear receptor ROR-gamma (Homo sapiens) (P51449 whole entry, looked up): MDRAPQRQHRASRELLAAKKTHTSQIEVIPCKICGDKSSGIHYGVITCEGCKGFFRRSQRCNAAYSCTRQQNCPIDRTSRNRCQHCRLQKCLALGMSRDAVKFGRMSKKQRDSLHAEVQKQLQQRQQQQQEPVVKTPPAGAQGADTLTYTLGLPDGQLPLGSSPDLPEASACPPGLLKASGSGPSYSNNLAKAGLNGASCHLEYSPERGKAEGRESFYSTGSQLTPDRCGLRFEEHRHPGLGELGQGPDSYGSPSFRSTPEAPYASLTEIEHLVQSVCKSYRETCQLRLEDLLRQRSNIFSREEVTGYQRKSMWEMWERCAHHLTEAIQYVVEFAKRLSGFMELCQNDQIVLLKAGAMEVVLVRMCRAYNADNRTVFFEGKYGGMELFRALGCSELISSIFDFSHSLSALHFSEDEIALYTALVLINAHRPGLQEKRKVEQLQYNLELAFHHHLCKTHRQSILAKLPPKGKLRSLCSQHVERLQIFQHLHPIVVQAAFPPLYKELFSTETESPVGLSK
Sequence of Bile acid receptor (Homo sapiens) (Q96RI1 whole entry, looked up): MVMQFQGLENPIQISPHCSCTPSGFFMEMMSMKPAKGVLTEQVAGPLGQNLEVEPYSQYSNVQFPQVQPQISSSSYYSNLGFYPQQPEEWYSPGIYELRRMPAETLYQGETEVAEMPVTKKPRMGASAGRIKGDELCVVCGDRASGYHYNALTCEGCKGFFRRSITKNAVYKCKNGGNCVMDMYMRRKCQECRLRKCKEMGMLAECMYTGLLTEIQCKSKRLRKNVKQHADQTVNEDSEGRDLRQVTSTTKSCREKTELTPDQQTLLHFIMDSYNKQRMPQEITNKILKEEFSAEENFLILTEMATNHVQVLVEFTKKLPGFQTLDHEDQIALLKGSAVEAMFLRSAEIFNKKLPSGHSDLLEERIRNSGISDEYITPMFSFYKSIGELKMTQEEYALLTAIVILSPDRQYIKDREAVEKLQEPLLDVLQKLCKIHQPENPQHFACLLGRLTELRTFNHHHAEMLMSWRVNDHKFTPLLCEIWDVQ
Sequence of Retinoic acid receptor RXR-alpha (Homo sapiens) (P19793 whole entry, looked up): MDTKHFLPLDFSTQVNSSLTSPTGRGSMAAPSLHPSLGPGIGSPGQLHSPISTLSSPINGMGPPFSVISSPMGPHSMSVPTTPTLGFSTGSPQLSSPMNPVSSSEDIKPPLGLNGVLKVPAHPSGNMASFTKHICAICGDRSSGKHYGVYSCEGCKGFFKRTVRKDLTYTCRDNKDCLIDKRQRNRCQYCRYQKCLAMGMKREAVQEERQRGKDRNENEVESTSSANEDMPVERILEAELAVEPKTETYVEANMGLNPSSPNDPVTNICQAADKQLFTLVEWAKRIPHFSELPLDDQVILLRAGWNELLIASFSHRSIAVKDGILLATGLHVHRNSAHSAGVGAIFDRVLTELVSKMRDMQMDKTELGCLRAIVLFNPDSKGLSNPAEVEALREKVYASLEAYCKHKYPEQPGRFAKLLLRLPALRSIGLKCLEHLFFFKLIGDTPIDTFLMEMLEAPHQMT
Sequence of Glucocorticoid receptor (Homo sapiens) (P04150 whole entry, looked up): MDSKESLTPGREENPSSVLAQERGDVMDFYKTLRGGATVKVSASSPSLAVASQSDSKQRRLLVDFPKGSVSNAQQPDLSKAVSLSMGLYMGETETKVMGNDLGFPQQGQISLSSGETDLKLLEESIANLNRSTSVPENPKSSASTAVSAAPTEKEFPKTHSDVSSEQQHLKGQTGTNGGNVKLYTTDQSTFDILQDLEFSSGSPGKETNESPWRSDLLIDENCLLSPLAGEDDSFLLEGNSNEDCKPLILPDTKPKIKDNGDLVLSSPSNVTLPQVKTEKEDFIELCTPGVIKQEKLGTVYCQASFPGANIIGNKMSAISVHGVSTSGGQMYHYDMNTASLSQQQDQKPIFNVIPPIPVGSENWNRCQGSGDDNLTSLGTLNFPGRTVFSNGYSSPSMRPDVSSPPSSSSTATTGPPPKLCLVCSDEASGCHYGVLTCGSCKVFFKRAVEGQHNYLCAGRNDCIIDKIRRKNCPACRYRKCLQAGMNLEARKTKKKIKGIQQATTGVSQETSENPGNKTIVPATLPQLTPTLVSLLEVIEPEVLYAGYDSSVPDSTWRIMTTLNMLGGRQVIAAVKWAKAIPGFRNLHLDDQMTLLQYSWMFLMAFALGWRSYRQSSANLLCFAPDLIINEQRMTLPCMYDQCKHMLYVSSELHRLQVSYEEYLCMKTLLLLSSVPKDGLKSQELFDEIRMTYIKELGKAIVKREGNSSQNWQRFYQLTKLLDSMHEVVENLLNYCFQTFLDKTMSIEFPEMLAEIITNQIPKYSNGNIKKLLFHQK
Sequence of Vitamin D3 receptor (Homo sapiens) (P11473 whole entry, looked up): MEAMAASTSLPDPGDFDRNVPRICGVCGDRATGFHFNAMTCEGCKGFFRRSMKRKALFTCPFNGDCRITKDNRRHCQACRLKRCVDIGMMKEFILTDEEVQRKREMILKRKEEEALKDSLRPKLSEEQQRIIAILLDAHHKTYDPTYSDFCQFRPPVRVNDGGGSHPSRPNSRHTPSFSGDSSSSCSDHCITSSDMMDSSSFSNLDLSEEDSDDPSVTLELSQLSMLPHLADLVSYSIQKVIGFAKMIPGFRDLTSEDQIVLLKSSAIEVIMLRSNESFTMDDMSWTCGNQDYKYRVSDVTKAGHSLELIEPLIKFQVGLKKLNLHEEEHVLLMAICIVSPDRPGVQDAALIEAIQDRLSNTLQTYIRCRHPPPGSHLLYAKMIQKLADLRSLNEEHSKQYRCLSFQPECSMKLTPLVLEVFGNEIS
Sequence of Peroxisome proliferator-activated receptor alpha (Homo sapiens) (Q07869 whole entry, looked up): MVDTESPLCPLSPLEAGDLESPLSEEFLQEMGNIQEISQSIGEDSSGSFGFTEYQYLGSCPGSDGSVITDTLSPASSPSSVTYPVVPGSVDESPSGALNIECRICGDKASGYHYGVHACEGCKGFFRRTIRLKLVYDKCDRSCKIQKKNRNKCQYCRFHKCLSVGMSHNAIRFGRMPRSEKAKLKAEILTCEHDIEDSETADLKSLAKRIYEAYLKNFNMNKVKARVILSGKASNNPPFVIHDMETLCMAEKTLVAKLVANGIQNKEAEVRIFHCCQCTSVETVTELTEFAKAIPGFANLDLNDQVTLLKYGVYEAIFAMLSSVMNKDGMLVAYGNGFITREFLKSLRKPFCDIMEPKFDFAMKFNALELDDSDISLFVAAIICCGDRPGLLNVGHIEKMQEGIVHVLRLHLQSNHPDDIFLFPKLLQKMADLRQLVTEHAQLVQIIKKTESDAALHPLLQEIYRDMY
Sequence of Luciferin 4-monooxygenase (Photinus pyralis) (P08659 whole entry, looked up): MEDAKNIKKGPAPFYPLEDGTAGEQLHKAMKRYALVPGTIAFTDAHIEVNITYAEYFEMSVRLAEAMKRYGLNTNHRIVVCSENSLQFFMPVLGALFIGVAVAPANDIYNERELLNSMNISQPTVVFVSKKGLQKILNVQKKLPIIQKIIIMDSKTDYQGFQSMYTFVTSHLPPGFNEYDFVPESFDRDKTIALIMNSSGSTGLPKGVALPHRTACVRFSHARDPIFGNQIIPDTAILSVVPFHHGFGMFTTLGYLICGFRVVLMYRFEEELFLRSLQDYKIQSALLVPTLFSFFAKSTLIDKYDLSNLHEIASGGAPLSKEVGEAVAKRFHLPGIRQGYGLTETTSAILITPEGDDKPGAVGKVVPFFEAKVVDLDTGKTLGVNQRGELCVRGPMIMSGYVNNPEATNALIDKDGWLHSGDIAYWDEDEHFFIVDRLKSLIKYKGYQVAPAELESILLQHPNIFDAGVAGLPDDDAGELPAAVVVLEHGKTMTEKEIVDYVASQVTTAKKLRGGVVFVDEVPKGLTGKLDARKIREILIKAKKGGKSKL
Sequence of Nuclear receptor subfamily 1 group I member 2 (Rattus norvegicus) (Q9R1A7 whole entry, looked up): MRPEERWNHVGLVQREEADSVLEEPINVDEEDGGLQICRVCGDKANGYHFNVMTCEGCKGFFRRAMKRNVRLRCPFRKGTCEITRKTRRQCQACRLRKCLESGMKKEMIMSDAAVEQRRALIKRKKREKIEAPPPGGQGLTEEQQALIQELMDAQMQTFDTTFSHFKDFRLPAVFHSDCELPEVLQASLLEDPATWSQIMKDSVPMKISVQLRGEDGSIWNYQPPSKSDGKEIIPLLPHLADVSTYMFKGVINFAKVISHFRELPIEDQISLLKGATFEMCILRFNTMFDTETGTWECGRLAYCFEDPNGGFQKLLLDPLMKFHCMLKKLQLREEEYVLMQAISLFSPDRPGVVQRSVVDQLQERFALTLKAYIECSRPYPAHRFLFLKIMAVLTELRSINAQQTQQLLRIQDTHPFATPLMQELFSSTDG

For `CN(C)CCCCCCN(C)C`, the activation in [1] was -2.62% (inactive). Further, the molecule was classed as inactive in assay [2]. Moreover, the Potency result in assay [3], in [4] and in assay [5] was “inactive” in each case.

On to `Cc1cc(C)c(N)cc1C`, for which the activation in assay [1] is -1.7% (inactive). Further, the call in assay [2] was inactive. In assay [5], the Potency entry was “inactive”.

Regarding `CCCSC(=O)N(CCC)CCC`, the activation is -2.67% (inactive) in assay [6], 5.3% (inactive) in assay [16], 0.695% (inactive) in [17] and 1.67% (inactive) in [18]. For the same molecule, the Potency result in [7], in [9], in assay [10], in assay [13], in assay [14] and in assay [15] was “inactive” in each case. The Potency result in [20] and in assay [23] was “inactive” throughout. In addition, the molecule was classed as inactive in assay [2], in [11] and in assay [25]. In addition, the max response was 26.4% in [8]; -0.108% in assay [12]; -0.593% (inactive) in [19]; -2.88% (inactive) in [21]; -7.74% (inactive) in assay [22]; 1.18% (inactive) in assay [24].

Take `COc1ccccc1[N+](=O)[O-]`: the activation in [1] is -1.25% (inactive) and -5.38% (inactive). For the same molecule, in assay [13], the Potency entry was “inactive”.

For the molecule `CC(C)(C)C(=O)C1C(=O)c2ccccc2C1=O`, the activation in assay [1] was 1.07% (inactive). For the same molecule, in [5], the Potency was 21.1 µM (active).

With `ClC(Cl)Cl`, in [1], the activation is 0.676% (inactive). For the same molecule, in [2], the outcome was inactive. For the same molecule, the Potency entry in [26] is “inactive”.
